About 6,900 (2%) of roughly 340,000 compounds were called active. No stated cut-off is given here; in the data, active means inhibition above about 30%; inactive means below that, where a call was filed. The full list was thinned out, with actives kept by preference.
biological target: D(2) dopamine receptor (Homo sapiens) (UniProt P14416); assay: HTS Assay for Allosteric Antagonists of the Human D2 Dopamine Receptor: Primary Screen for Antagonists; conditions: HEK293 TREx D2 cells, calcium flux, dopamine EC80; at 10 µM; stronger effect = higher value; further: 0% is about no effect
How it was run: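 Tetracycline-induced HEK293 T-REx cells expressing D2 force-coupled to calcium signalling were dye-loaded, exposed to compound for 180 s, then challenged with an EC80 of dopamine; calcium flux was followed kinetically for a further 180 s.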

D(2) dopamine receptor (Homo sapiens), sequence (P14416 whole entry, looked up): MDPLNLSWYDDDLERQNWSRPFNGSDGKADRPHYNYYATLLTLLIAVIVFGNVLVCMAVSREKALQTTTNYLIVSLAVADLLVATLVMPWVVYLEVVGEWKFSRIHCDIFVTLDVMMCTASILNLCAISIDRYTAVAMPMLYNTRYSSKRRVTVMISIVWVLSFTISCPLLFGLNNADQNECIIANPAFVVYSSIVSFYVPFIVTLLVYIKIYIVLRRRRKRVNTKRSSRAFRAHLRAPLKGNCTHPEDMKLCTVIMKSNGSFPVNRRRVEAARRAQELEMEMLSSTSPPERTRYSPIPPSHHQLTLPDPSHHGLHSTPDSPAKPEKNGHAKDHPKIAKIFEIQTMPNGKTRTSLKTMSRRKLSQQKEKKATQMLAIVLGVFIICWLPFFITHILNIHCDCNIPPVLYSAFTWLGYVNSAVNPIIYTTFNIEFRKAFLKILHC

Row | SMILES | inhibition
1 | Cc1ccccc1C(=O)NCC(c1ccco1)N1CCc2ccccc21 (stereo unspecified) | -18.5% (inactive)
2 | O=C(CSc1nc(C2CC2)nc2ccccc12)Nc1ccc2c(c1)OCCO2 | 4.27% (inactive)
3 | CCOC(=O)c1c(C)[nH]c2c1-c1ccccc1C(=O)C2=O | -2.67% (inactive)
4 | CCN1CCCC1CNc1ncnc2c1[nH]c1ccc(F)cc12 (stereo unspecified) | 39.5% (active)
5 | COc1ccc(C)cc1NC(=O)CCCN1C(=O)NC(C)(C)C1=O | -9.24% (inactive)
6 | c1ccc(CC2CCN(c3nc4ccccc4n4cnnc34)CC2)cc1 | 37.6% (active)
7 | COc1ccc([N+](=O)[O-])cc1N(CC(O)Cn1nnc2ccccc21)S(=O)(=O)c1ccc(C)cc1 (stereo unspecified) | 12.1% (inactive)
8 | CCOC(=O)N1CCN(C(=O)CSc2nc(=O)n3cccc(C)c3n2)CC1 | -1.99% (inactive)
9 | CCCN(CC1CC1)C(=S)NC(=O)c1ccccc1Br | 6.85% (inactive)
10 | Cc1ccc(NC(=O)C(C)Sc2nnc(C3CC3)n2C2CC2)cc1S(=O)(=O)N1CCOCC1 (stereo unspecified) | 10% (inactive)
11 | COc1ccccc1C(=O)NC(CCSC)C(=O)N1CCN(C(C)=O)CC1 (stereo unspecified) | 17.9% (inactive)
12 | O=C(NCC(c1ccco1)N1CCc2ccccc21)c1cccc(F)c1 (stereo unspecified) | 5.81% (inactive)
13 | CCN(CC)CCCNC(=O)c1ccc2c(=O)n(Cc3ccc4c(c3)OCO4)c(=S)[nH]c2c1 | 16.5% (inactive)
14 | CCC(C(=O)OCCN(CC)CC)c1ccccc1 (stereo unspecified) | 6.37% (inactive)
15 | O=C(OCC(=O)N1CCN(C(=O)c2ccco2)CC1)c1ccc(Cl)c(Cl)c1 | 20.1% (inactive)
16 | O=C(CN1CCN(C(=O)c2ccco2)CC1)Nc1ccc(Cl)c(C(F)(F)F)c1 | 0.954% (inactive)
17 | O=C(Cc1cccs1)N(CC1CCCO1)C1(C(=O)NC2CCCCC2)CCCCC1 (stereo unspecified) | 34% (active)
18 | COc1cccc(OCC(O)CN2CCN(CCO)CC2)c1 (stereo unspecified) | -3.18% (inactive)
19 | CC(C)Oc1ccc(C(=O)NCC(=O)Nc2ccc3c(c2)CCC3)cc1 | -1.68% (inactive)
20 | CCCc1nnc(NC(=O)c2cc(OC)cc(OC)c2)s1 | -9.73% (inactive)
21 | CCOc1ccc(CC(=O)NCCS(=O)(=O)N2CCN(c3ccccc3)CC2)cc1 | -11.3% (inactive)
22 | Cc1cc(Br)ccc1NC(=S)NC1CCCC1 | 9.66% (inactive)
23 | CN(C)C1=NC[C@H](Cc2ccccc2)N1CCc1ccc(F)cc1 | -4.3% (inactive)
24 | COc1ccc(Cn2c(=S)[nH]c3cc(C(=O)N4CCCCC4)ccc3c2=O)cc1 | -3.83% (inactive)
25 | CCN(CCCCOC(=O)c1ccc(OC)c(OC)c1)C(C)Cc1ccc(OC)cc1 (stereo unspecified) | 43.6% (active)
26 | Cc1cc(CNC(=O)c2cccc([N+](=O)[O-])c2)c2ccccc2n1 | 49.1% (active)

Row | SMILES | inhibition
27 | O=C(NC1CCCCC1)c1ccc(-c2ccc(Cl)cc2)o1 | 17.9% (inactive)
28 | Cc1cc(C)n2nc(C(=O)OCC(=O)N(C)CC(=O)Nc3ccc(F)cc3)nc2n1 | 7.08% (inactive)
29 | O=C(CC1(O)C(=O)N(CN2CCOCC2)c2ccccc21)c1ccccc1 (stereo unspecified) | 30.3% (active)
30 | COC(=O)c1ccc(-c2c(-c3ccccc3)ncc3cc(OC)c(OC)cc23)cc1 | -1.67% (inactive)
31 | O=c1ccc(S(=O)(=O)N2CCCC2)cn1Cc1nc(-c2ccccc2)no1 | 15.2% (inactive)
32 | CCOc1ccccc1N1CCN(C(=O)COc2ccc3c(C)cc(=O)oc3c2)CC1 | 20.8% (inactive)
33 | CC1CN(CCOc2ccccc2[N+](=O)[O-])CC(C)O1 (stereo unspecified) | 1.8% (inactive)
34 | c1ccc2cc(OCCN3CCCC3)ccc2c1 | 6.73% (inactive)
35 | COc1ccc(C2CC(c3cccs3)=NN2C(=O)CSc2nncs2)cc1OC (stereo unspecified) | -4.05% (inactive)
36 | CCC1(CC)NC(=O)N(CC(=O)OCC(=O)c2cc(C)c(C)cc2C)C1=O | -22.9% (inactive)
37 | COc1ccccc1C(=O)NC(CCSC)C(=O)NNC(=O)c1csc(N2CCOCC2)n1 (stereo unspecified) | 6.58% (inactive)
38 | COC(=O)CCC(=O)N1CCCC(CO)(Cc2ccccc2)C1 (stereo unspecified) | 3.17% (inactive)
39 | CCN(CC(=O)N1CCCC1)S(=O)(=O)c1ccc(F)cc1 | 21.3% (inactive)
40 | Cc1nnc(SC(C)C(=O)Nc2ccc(S(=O)(=O)NC3CCCCC3)cc2)s1 (stereo unspecified) | 61.3% (active)
41 | CCCN(C(=O)c1nc2nccc(C)n2n1)c1c(N)n(Cc2ccccc2)c(=O)[nH]c1=O | 13.1% (inactive)
42 | CCn1cc(C(=O)N2CCN(C3CCCCC3)CC2)c2cc(OC)c(OC)cc2c1=O | 2.69% (inactive)
43 | O=C(c1cc2ccccc2o1)N1CCN(S(=O)(=O)c2ccc(Cl)s2)CC1 | 17.4% (inactive)
44 | COc1ccccc1N1CCN(C(=O)c2ccc(Cl)c(S(=O)(=O)N3CCCC3)c2)CC1 | -0.604% (inactive)
45 | COc1cccc(-n2c(SCC(=O)c3c[nH]c4ccccc34)nc3ccccc3c2=O)c1 | -2.99% (inactive)
46 | CCN1CCN(C(=O)N[C@@H](C(=O)N[C@@H]2C(=O)N3C(C(=O)O)=C(CSc4nnnn4C)CS[C@H]23)c2ccc(O)cc2)C(=O)C1=O | -6.07% (inactive)
47 | O=C(CN1CCN(C/C=C/c2ccccc2)CC1)Nc1ccc(F)cc1F | 6.36% (inactive)
48 | COc1ccc(Cl)cc1NC(=O)CN(C)C(=O)c1ccc2n[nH]nc2c1 | -5.47% (inactive)
49 | O=C(NC1CCN(Cc2ccccc2)CC1)c1cc(Br)c(Br)[nH]1 | 78.3% (active)
50 | COc1ccc(N2CCN(C(=O)COC(=O)c3cccc(S(=O)(=O)Nc4ccccc4OC)c3)CC2)cc1 | 3.16% (inactive)
51 | Cc1cc(OCCN2CCCC2)ccc1C(C)C | -8.05% (inactive)
52 | CN(C)CCn1c2c(c(SCC(=O)NCc3ccccc3)nc1=O)CCC2 | -8.18% (inactive)

Row | SMILES | inhibition
53 | O=C1COc2ccc(C(=O)CSc3ccc(Br)cc3)cc2N1 | 11.8% (inactive)
54 | Cc1csc(NC(=S)Nc2cccc(Cl)c2)n1 | 32.1% (active)
55 | N#Cc1ccc(CSc2ncccn2)cc1 | -5.83% (inactive)
56 | Cc1ccc(C2C3=C(Nc4[nH]n(-c5ccccc5)c(=O)c42)c2ccccc2C3=O)cc1 (stereo unspecified) | -28.5% (inactive)
57 | COc1ccccc1C(=O)Nc1ccc(OCC(=O)N2CCCCC2)cc1 | -21.7% (inactive)
58 | Cc1cc(F)ccc1S(=O)(=O)Nc1ccc(C(=O)N(C)Cc2ccco2)cc1 | 2.47% (inactive)
59 | Cc1ccccc1N1CCN(CCCOc2ccc3c(C)cc(=O)oc3c2)CC1 | 109% (active)
60 | O=S(=O)(c1ccccc1)c1nc(-c2ccccc2)oc1NCCCN1CCOCC1 | 47.7% (active)
61 | COC(=O)c1ccc(COC(=O)CNC(=O)c2cccc(OC)c2)o1 | -4.34% (inactive)
62 | COc1ccccc1C(=O)NC(CCSC)C(=O)N1CCN(C/C=C/c2ccccc2)CC1 (stereo unspecified) | 3.22% (inactive)
63 | CCCC(C)C(=O)OCC(=O)Nc1c(Br)cc(C)cc1Br (stereo unspecified) | 39.9% (active)
64 | CN(C)CCOCCOc1ccc(Cl)c2ccccc12 | -4.55% (inactive)
65 | O=C(O)c1ccccc1N=N/C(=N/Nc1cc(S(=O)(=O)O)ccc1O)c1ccccc1 | 28.3% (inactive)
66 | C=C(C)COc1ccc(-c2nc(N)ncc2-c2ccccc2OC)c(O)c1 | -11.9% (inactive)
67 | COc1ccc(Cn2nnc3c(=O)[nH]c(C4CCN(C(=O)c5ccccc5Cl)CC4)nc32)cc1 | 5.81% (inactive)
68 | CCc1ccc(-c2nn(-c3ccccc3C)cc2C(=O)N2CCN(C3CCS(=O)(=O)C3)CC2)cc1 (stereo unspecified) | 3.49% (inactive)
69 | O=S(=O)(NCCCN1CCOCC1)c1ccc(F)c(Cl)c1 | 26.5% (inactive)
70 | CC(O)CNCCOc1cccc(Oc2ccccc2)c1 (stereo unspecified) | -19.3% (inactive)
71 | Cc1ccc(NC(=O)Cn2c(C)csc2=O)cc1 | -14.9% (inactive)
72 | CCOCCCNCc1cc(Br)ccc1OCC | 6.96% (inactive)
73 | CSCc1ccc(C(=O)Nc2cc(C)cc(C)c2)cc1 | 30.3% (active)
74 | CCOc1ncccc1C(=O)OCC(=O)Nc1cccc(S(=O)(=O)N2CCCCCC2)c1 | -2.34% (inactive)
75 | COc1c(O)cc2oc(-c3ccc(O)c(O)c3)cc(=O)c2c1O | 36.2% (active)
76 | O=C(O)C1C2C=CC(C2)C1C(=O)NCc1ccccc1 (stereo unspecified) | 3.26% (inactive)
